Bioassay records (PubChem BioAssay)
IL1B secr inh = inhibitors of inflammasome signaling (IL-1 beta secretion); THP-1 LPS/ATP IL-1B secretion, AlphaLISA, 16 h; hits give low values; activity change, % at 57.5 µM; 4.7% of 360,000 active; AID 743279; in the data active means activity change below about -50%; inconclusive means mostly about -30% to -49%
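THP-1 cells pretreated 1 hr with compounds (up to 57.5 uM final), then stimulated with LPS (250 ng/mL final) plus ATP (1.25 mM final); secreted IL-1B measured by AlphaLISA after 16 hr, decreased signal indicating inhibition.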
DT40 TDP1 CPT = growth inhibition of DT40 Tdp1-/-;hTDP1 cells with camptothecin (screen for TDP1 inhibitors). chicken DT40 Tdp1-/-;hTDP1 cells + 20 nM CPT, ATP luminescence, 48 h. Potency, µM (highest dose often 46.2 µM), usual class: inhibitors. 12% of 420,000 active. AID 686979; further: nearly all actives have a fitted effect of over 55% in size
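Chicken DT40 Tdp1-/- cells stably complemented with human TDP1 were seeded at 400 cells/well in medium containing 20 nM camptothecin, exposed to pin-transferred compounds, and grown at 37 °C for at least 48 hr. Viability was read as ATP luminescence.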
DRD3 antagonist = blocks the human D3 dopamine receptor; AID 652054; 2.5% of 360,000 active; max response, negative = inhibition, %; P35462; D3R cells, DiscoveRx beta-arrestin luminescence, antagonist mode; hits give low values; in the data active means max response below about -50%; inconclusive means no clear call, values can overlap the other calls
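Cells expressing the human receptor were seeded at 1500 cells/well, incubated overnight at 37 degrees C in 5% CO2, then exposed to library compounds with dopamine controls for 90 minutes at 37 degrees C before luminescent detection.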
D3 ag = agonists of human D3 dopamine receptor. D3R DiscoveRx beta-arrestin cells, luminescence, 90 min. 0.58% of 410,000 active. max activation, %. P35462; in the data active means max activation above about 30%
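Agonist mode: compounds and dopamine controls were applied to plated cells for 90 min at 37 degrees C after an overnight attachment at 1500 cells/well. Luminescent read-out followed 30 - 60 minutes at room temperature with DiscoveRx detection reagent.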
ClpP mod = qHTS Assay for Activators of ClpP; Potency, µM (highest dose often 57.5 µM); ATP-dependent Clp protease proteolytic subunit (Bacillus subtilis (strain 168)), P80244; 1.9% of 340,000 active; purified B. subtilis ClpP, FRET peptide cleavage, 20 min; active means well fitted falling curve with a large enough effect; inconclusive means small, poorly fitted or top-dose-only effect; inactive means no such curve, though single readings can be large or run the other way; further: the source files actives as falling curves though it sought activators and does not explain the sign; nearly all actives have a fitted effect of over 65% in size
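Purified B. subtilis ClpP, 10 microg/mL final in Tris/HCl pH8 with KCl, BSA, glycerol and Tween-20, cleaved an Abz/nitrotyrosine-quenched decapeptide. Fluorescence (ex 320, em 430) was read at 0 and 20 min at room temperature. Delta was normalized to 5.8 microM ADEP and DMSO/no-enzyme controls.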
DT40 TDP1 no CPT = qHTS for Inhibitors of human tyrosyl-DNA phosphodiesterase 1 (TDP1): qHTS in cells in absence of CPT | 15% of 420,000 active | AID 686978, 2013 | Potency, µM (top dose mostly 46.2 µM), hits mostly inhibitors | DT40 Tdp1-/- hTDP1 cells, no CPT, ATP luminescence, 48 h; further: nearly all actives have a fitted effect of over 55% in size
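Cells were dispensed at 400 per well, compounds added by pin tool, plates incubated ≥48 hr at 37 °C, then CellTiter-Glo added for 30 min at room temperature before luminescence reading. Line: DT40 Tdp1-/- complemented with hTDP1; camptothecin omitted.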
Of the large screens only hits and unclear results are named; the others gave an inactive call. Sampled rows, rich in hits. Any-hit rate of the full collection: about 21%. Unless noted, the call rests on the fitted dose curve; in most records, active means well fitted inhibition curve with a large enough effect; inconclusive means small, poorly fitted or top-dose-only effect; inactive means flat fitted curve, though single readings scatter.

COc1ccc(-c2[nH]ncc2CN2CCC(C(=O)c3ccc(F)cc3)CC2)cc1	DT40 TDP1 CPT inconclusive, DRD3 antagonist -90, DT40 TDP1 no CPT inconclusive (no result: ClpP mod)
COc1ccc(NC(=O)CSc2nc(N)c3cc4c(nc3n2)CCCC4)cc1	DT40 TDP1 CPT inconclusive, DT40 TDP1 no CPT 15µM
CC(C)(C)c1ccc(/C=N/NC(=S)NC2CCCCC2)cc1	DT40 TDP1 CPT 15µM, DT40 TDP1 no CPT 12µM
COC(=O)[C@@]1(Cc2ccc(F)cc2)[C@H]2c3cc(C(=O)N(C)C)n(CCc4ccc(OC)c(Br)c4)c3C[C@H]2CN1C(=O)c1ccccc1	DT40 TDP1 CPT 10.3µM, DT40 TDP1 no CPT 9.2µM
Nc1nonc1N/N=C/c1c(O)ccc2ccccc12	IL1B secr inh -59 (no result: ClpP mod)
COc1cccc(NC(=O)C2(C)CCN2Cc2ccc(-c3ccccc3)o2)c1 (stereo not given)	DT40 TDP1 CPT inconclusive, DT40 TDP1 no CPT inconclusive
O=Cc1c(-[n+]2ccccc2)nc([O-])n1-c1ccccc1	DT40 TDP1 CPT inconclusive, DT40 TDP1 no CPT 18µM
Cc1cccc(C)c1NC(=O)C(C1CC1)n1c(=O)c(-c2ccco2)nc2ccccc21 (stereo not given)	DT40 TDP1 CPT inconclusive, DT40 TDP1 no CPT inconclusive
COc1ccc(NC(=O)C[C@H]2C(=O)N(Cc3ccccc3)C[C@@H]2Cc2ccccc2)cc1	IL1B secr inh inconclusive, DT40 TDP1 CPT 18µM, DT40 TDP1 no CPT inconclusive
Nc1ccc(CC(N)c2csc(Nc3nncc4ccccc34)n2)cc1 (stereo not given)	IL1B secr inh inconclusive, DT40 TDP1 CPT inconclusive, DT40 TDP1 no CPT inconclusive
C[N+]1(CC(=O)c2ccc(O)c(O)c2)CCOCC1	DT40 TDP1 CPT inconclusive (no result: IL1B secr inh, DRD3 antagonist, D3 ag)
CCS(=O)(=O)c1ncc(Cl)c(C(=O)Nc2ccc(S(=O)(=O)N3CCC(C)CC3)cc2)n1	IL1B secr inh -103.9, DT40 TDP1 CPT 1.84µM, DRD3 antagonist -61.1, DT40 TDP1 no CPT 2.59µM (no result: ClpP mod)
Cc1ccc(-c2nnc(N3CCOCC3)c3ccccc23)cc1S(=O)(=O)NCC1CCCO1 (stereo not given)	IL1B secr inh inconclusive, DT40 TDP1 CPT inconclusive, DRD3 antagonist inconclusive, DT40 TDP1 no CPT 26µM
CCc1cc(C(=O)OCC(=O)N2CCC(c3ccccc3)=N2)sc1C	none
C[C@@H]1CCCCO[C@@H](CN(C)CC2CC2)[C@@H](C)CN([C@H](C)CO)C(=O)c2cc(N(C)C)ccc2O1	none
O=C(C1CCCCC1)N1CCN(c2ccnc3cc(Cl)ccc23)CC1	IL1B secr inh inconclusive, DT40 TDP1 CPT 10µM, DT40 TDP1 no CPT 12µM (no result: ClpP mod)
Cc1ccc(C)c2[nH]c(=O)c(CN(CC3CCCO3)C(=O)NC3CCCCC3)cc12 (stereo not given)	DT40 TDP1 CPT 23µM, DT40 TDP1 no CPT inconclusive
NS(=O)(=O)c1ccc(CCNCC#Cc2ccccc2)cc1	none
O=C1NC(=Nc2ccccc2)SC1Cc1ccccc1 (stereo not given)	none (no result: ClpP mod)
O=C1CCN(Cc2ccccc2)CCN1CCOc1ccccc1	DT40 TDP1 CPT 20.6µM, DT40 TDP1 no CPT 16.4µM
CCc1cccc(C)c1NC(=O)Cn1ccn(-c2ccc(F)cc2)c(=O)c1=O	none (no result: IL1B secr inh, DRD3 antagonist)
CC(C)Oc1cccc(NC(=O)C2(C)CCCN(C)C2)c1 (stereo not given)	none
CC(=O)N1c2ccc(S(=O)(=O)N(C)CC(=O)N(Cc3ccccc3)C(C)C)cc2CC1C (stereo not given)	DT40 TDP1 CPT inconclusive, DT40 TDP1 no CPT inconclusive (no result: IL1B secr inh, DRD3 antagonist)
NS(=O)(=O)c1ccc(CCNC(=O)c2ccc3c(c2)N(Cc2ccccc2)CCS3)cc1	none
O=C(NCCO)C(=O)Nc1cc2c3c(c1)CCN3C(=O)CC2	none
CCc1ccc(NC(=O)CN2C(C(=O)OC)=C(c3ccccc3)c3ccccc3S2(=O)=O)cc1	none (no result: IL1B secr inh, DRD3 antagonist)
O=Cc1cc2ccccc2nc1SCc1ccc(Cl)c(Cl)c1	DT40 TDP1 CPT 1µM, DT40 TDP1 no CPT 0.92µM
CCC(=O)N1N=C(c2ccc(NS(=O)(=O)c3ccc(C)cc3)cc2)CC1c1ccco1 (stereo not given)	IL1B secr inh inconclusive, DT40 TDP1 CPT inconclusive, DT40 TDP1 no CPT 13µM
Cc1ccc2nc(NNC(=O)c3ccc(S(=O)(=O)N4CCc5ccccc5C4)cc3)sc2c1	DT40 TDP1 CPT 2.9µM, DT40 TDP1 no CPT 5.2µM
O=C(N1CCN(c2cccc(Cl)c2)CC1)C1(c2cccs2)CCOCC1	IL1B secr inh inconclusive, DT40 TDP1 CPT 23µM, DT40 TDP1 no CPT 21µM
CC(C)c1ccc2[nH]c3c(c2c1)CCCC3=O	none (no result: ClpP mod)
O=C(c1cnn2c(C(F)F)cc(-c3ccccc3)nc12)N1CCN(Cc2ccc3c(c2)OCO3)CC1	DT40 TDP1 CPT inconclusive, DRD3 antagonist -75, DT40 TDP1 no CPT 26µM
O=C(CC1Sc2ccccc2NC1=O)NNc1cccc(Cl)c1Cl (stereo not given)	DT40 TDP1 CPT inconclusive, DT40 TDP1 no CPT inconclusive
O=C(c1cc(C(F)(F)F)cc(C(F)(F)F)c1)N1CCC[C@@]2(CCN(c3ccncc3)C2)C1	DT40 TDP1 no CPT inconclusive (no result: IL1B secr inh, DRD3 antagonist, D3 ag, ClpP mod)
CCOc1ccc(-n2c(C)cc(/C=N\NC(=O)CC(=O)NC3CCCCC3)c2C)cc1	DT40 TDP1 CPT 18µM, DT40 TDP1 no CPT 13µM
C[C@H](CO)N1C[C@H](C)[C@@H](CN(C)S(=O)(=O)c2ccccc2)Oc2ccc(NC(=O)C3CCCCC3)cc2C1=O	DT40 TDP1 CPT inconclusive, DT40 TDP1 no CPT inconclusive
COc1ccc(-n2cnnc2SCc2ncc(-c3ccccc3)o2)cc1	none
CCN(CC)S(=O)(=O)c1ccc(C)c(NC(=O)COC(=O)CN2C(=O)NC(C)(C)C2=O)c1	none
O=C(NCCCN1CCOCC1)c1ccc2c(c1)N(Cc1ccc(Cl)cc1)C(=O)c1ccccc1S2=O (stereo not given)	DT40 TDP1 CPT inconclusive, DT40 TDP1 no CPT inconclusive
CCC(CC)C(=O)N(C)c1c(C)nc2c(OCc3ccccc3OC)cccn12	DT40 TDP1 CPT inconclusive, DT40 TDP1 no CPT 14.6µM
N#Cc1cn(CC(=O)N2CCc3ccccc3C2)c2ccccc12	DRD3 antagonist -53, DT40 TDP1 no CPT inconclusive
Nc1c(C(=O)Nc2ccc(S(=O)(=O)N3CCCC3)cc2)sc2nc3cc4c(cc3cc12)CCC4	DT40 TDP1 CPT 6.5µM, ClpP mod 25µM, DT40 TDP1 no CPT 6.5µM
COc1cc(/C=C/C(=O)OCC(=O)NC(=O)NC(C)C)cc(S(=O)(=O)N2CCc3ccccc32)c1OC	IL1B secr inh inconclusive, DT40 TDP1 CPT inconclusive, ClpP mod 20µM, DT40 TDP1 no CPT 21µM
c1ccc(CCNc2nc(-c3ccncc3)nc3ccccc23)cc1	DT40 TDP1 CPT 21µM, DT40 TDP1 no CPT 18µM (no result: ClpP mod)
CCc1ccc2c(-c3cccc(Cl)c3)nc(=O)n(CC)c2n1	DT40 TDP1 no CPT inconclusive (no result: IL1B secr inh, DRD3 antagonist, D3 ag, ClpP mod)
